Several values for one entry are separate records, joined by “and”; a condition that tells them apart may be missing. Identical values can stand only once. In all, about 5,500 compounds went through this assay and about 2,000 (36%) were called active. Not shown: some 18% with an inconclusive outcome. Cut-off read from the data, not from the text of the source: active = normalized growth mostly below about 0.91 (no sharp cut-off); inconclusive = no clear call, values can overlap the other calls; inactive = mostly above about 0.92. Some of the results follow.
Assay: chemical genetic growth profiling, strain panel (AID 1159580);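 note: tested at 20 µM; growth read once vehicle control cultures reached saturation at 30 °C; 1 = growth at the plate median or of vehicle wells; lower values mean less growth of the strain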
Conditions: S. cerevisiae deletion strains, growth OD

Measured: normalized growth

C[C@@H]1O[C@@H](O[C@H]2CC[C@]3(C=O)C4CC[C@]5(C)[C@@H](C6=CC(=O)OC6)CC[C@]5(O)C4CC[C@]3(O)C2)[C@H](O)[C@H](O)[C@H]1O (stereo not given in full)
inactive: locus YAL021C, strain ccr4, hits give low values 1.02 | locus YAL026C, strain drs2, hits give low values 0.997 | locus YAL030W, strain snc1, hits give low values 0.998 | locus YBL061C, strain skt5, hits give low values 0.991 | locus YBR009C, strain hhf1, hits give low values 0.979 | locus YBR021W, strain FUR4, hits give low values 1.05 | locus YBR023C, strain chs3, hits give low values 0.999 | locus YBR171W, strain sec66, hits give low values 0.992 | locus YBR229C, strain ROT2, hits give low values 0.962 | locus YBR231C, strain swc5, hits give low values 0.987 | locus YBR279W, strain paf1, hits give low values 1 | locus YCL011C, strain gbp2, hits give low values 0.999 | locus YCL016C, strain dcc1, hits give low values 0.996 | locus YCL029C, strain bik1, hits give low values 0.985 | locus YCL061C, strain MRC1, hits give low values 1 | locus YCL069W, strain vba3, hits give low values 1.01 | locus YCR088W, strain abp1, hits give low values 0.997 | locus YDL005C, strain med2, hits give low values 0.999 | locus YDL035C, strain GPR1, hits give low values 0.999 | locus YDL040C, strain nat1, hits give low values 0.978 | locus YDL074C, strain BRE1, hits give low values 1.05 | locus YDL101C, strain DUN1, hits give low values 0.976 | locus YDL134C, strain PPH21, hits give low values 0.989 | locus YDL185W, strain tfp1, hits give low values 0.987 | locus YDL192W, strain arf1, hits give low values 0.99 | locus YDR001C, strain nth1, hits give low values 1 | locus YDR069C, strain doa4, hits give low values 0.984 | locus YDR101C, strain arx1, hits give low values 1.02 | locus YDR137W, strain rgp1, hits give low values 1.01 | locus YDR150W, strain NUM1, hits give low values 0.995 | locus YDR159W, strain sac3, hits give low values 0.95 | locus YDR162C, strain NBP2, hits give low values 0.934 | locus YDR195W, strain ref2 0.927 | locus YDR297W, strain sur2, hits give low values 0.996 | locus YDR318W, strain mcm21, hits give low values 0.979 | locus YDR334W, strain swr1, hits give low values 0.998 | locus YDR335W, strain msn5, hits give low values 1 | locus YDR388W, hits give low values 0.999 | locus YDR392W, strain spt3, hits give low values 0.88 | locus YDR502C, strain sam2, hits give low values 0.982 | locus YEL003W, strain gim4, hits give low values 0.999 | locus YEL037C, strain rad23, hits give low values 1.01 | locus YEL061C, strain CIN8 (second series), hits give low values 1 | locus YEL061C, strain CIN8, hits give low values 0.996 | locus YER015W, strain faa2, hits give low values 0.992 | locus YER016W, strain bim1, hits give low values 0.99 | locus YER110C, hits give low values 0.985 | locus YER111C, strain swi4, hits give low values 0.988 | locus YER155C, strain BEM2 (second series), hits give low values 0.978 | locus YER155C, strain BEM2, hits give low values 1.01 | locus YER167W, strain BCK2, hits give low values 0.999 | locus YFR010W, strain ubp6, hits give low values 0.999 | locus YGL078C, strain dbp3, hits give low values 0.989 | locus YGL086W, strain mad1, hits give low values 1.04 | locus YGL167C, strain pmr1, hits give low values 0.982 | locus YGL173C, strain kem1, hits give low values 0.99 | locus YGL227W, strain vid30, hits give low values 0.99 | locus YGL240W, strain doc1, hits give low values 0.969 | locus YGL248W, strain PDE1, hits give low values 0.976 | locus YGL253W, strain hxk2, hits give low values 0.992 | locus YGR078C, strain PAC10, hits give low values 0.974 | locus YGR135W, strain pre9, hits give low values 0.966 | locus YGR229C, strain SMI1, hits give low values 0.987 | locus YGR252W, strain gcn5, hits give low values 0.953 | locus YHR013C, strain ard1, hits give low values 0.954 | locus YHR027C, strain rpn1, hits give low values 0.996 | locus YHR030C, strain SLT2, hits give low values 1.01 and 0.997 | locus YHR079C, strain IRE1 (second series), hits give low values 1.01 | locus YHR079C, strain IRE1, hits give low values 0.992 | locus YHR094C, strain hxt1, hits give low values 0.986 | locus YHR129C, strain ARP1, hits give low values 1 | locus YHR142W, strain chs7, hits give low values 1.03 | locus YHR200W, strain rpn10, hits give low values 1 | locus YIL066C, strain RNR3, hits give low values 0.984 | locus YIL073C, strain SPO22, hits give low values 1.02 | locus YIL125W, strain kgd1, hits give low values 0.988 | locus YIR030C, strain dcg1, hits give low values 0.995 | locus YJL092W, strain hpr5, hits give low values 1 | locus YJL095W, strain BCK1 (second series), hits give low values 0.998 | locus YJL095W, strain BCK1, hits give low values 0.965 and 0.985 | locus YJL115W, strain asf1, hits give low values 0.999 | locus YJL129C, strain trk1, hits give low values 1.01 | locus YJL134W, strain LCB3, hits give low values 0.994 | locus YJL154C, strain vps35, hits give low values 1.01 | locus YJL164C, strain tpk1, hits give low values 1.01 | locus YJL166W, strain qcr8, hits give low values 0.99 | locus YJL168C, strain set2, hits give low values 0.99 | locus YJL187C, strain SWE1 (second series), hits give low values 0.97 | locus YJL187C, strain SWE1, hits give low values 1 | locus YJR043C, strain POL32, hits give low values 0.99

Source: PubChem BioAssay AID1159580 (chemical genetic matrix, 2015)
